Screens from PubChem BioAssay.
MEKK2wt PB1 HTS – raises or lowers MEK5 binding to wildtype human MEKK2 PB1 domain; AID 1531; binding response (% of control), % at 10 µM; bead flow cytometry, Alexa488-MEK5 binding to MEKK2 WT; actives lie on both sides; hit rate 1.1% among 290,000; in the data active means binding response below about 67% or above about 130%
Beta2AR agonist – human beta-2 adrenergic receptor agonism by FAP. P07550. Am2.2-beta2AR cells, FAP receptor internalization, flow cytometry. response, % (test concentration not listed). hit rate 0.43% among 340,000;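 active means response above a set limit, near 3 SD of response in nonfluorescent compounds, cut at about 42% in these data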
Target sequence (P07550 whole entry, looked up): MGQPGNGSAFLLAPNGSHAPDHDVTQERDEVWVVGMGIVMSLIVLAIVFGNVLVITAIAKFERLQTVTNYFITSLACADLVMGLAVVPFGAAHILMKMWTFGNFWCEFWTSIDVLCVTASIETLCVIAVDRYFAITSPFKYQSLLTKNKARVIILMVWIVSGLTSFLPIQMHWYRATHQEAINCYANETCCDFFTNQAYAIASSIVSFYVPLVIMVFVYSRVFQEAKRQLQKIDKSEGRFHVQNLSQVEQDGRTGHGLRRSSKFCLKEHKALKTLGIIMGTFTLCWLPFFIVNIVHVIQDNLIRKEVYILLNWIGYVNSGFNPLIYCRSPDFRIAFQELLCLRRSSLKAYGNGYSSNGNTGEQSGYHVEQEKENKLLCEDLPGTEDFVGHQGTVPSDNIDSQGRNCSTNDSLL
MEKK2mut PB1 HTS – signal of MEK5 binding to mutant human MEKK2 PB1 domain; percent response, % at 10 µM; hit rate 0.35% among 290,000; bead flow cytometry, Alexa488-MEK5 binding to MEKK2 mutant; in the data active means percent response above about 24%, passing the limit was not always enough
GRK2 aptamer HTS – inhibitors of human GRK2 displacing RNA aptamer. bead flow cytometry, FAM-aptamer displacement from GRK2. inhibition of aptamer binding, % at 10 µM. hit rate 0.59% among 330,000. AID 488847;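 active means inhibition of aptamer binding above 40%, roughly 3 SD of noise, on plates passing a quality check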;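 further: median bead fluorescence of bound FAM aptamer so fluorescent compounds give negative values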
MEKK3 PB1 HTS – raises or lowers MEK5 binding to the human MEKK3 PB1 domain. AID 1529. hit rate 1.4% among 290,000. bead-based flow cytometry, Alexa488-MEK5 binding to MEKK3; actives lie on both sides; 0 = blocked by unlabeled MEK5, 100 = vehicle. binding response (% of control), % at 10 µM;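 active means binding response more than 3 SD above or below the average of its plate-row segment, actives on both sides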;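 further: Alexa488 bead fluorescence after subtracting the streptavidin-only scavenger bead signal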
MEKK2wt confirm – raises or lowers MEK5 binding to wildtype human MEKK2, retest. shares compounds with MEKK3 PB1 HTS. bead flow cytometry, Alexa488-MEK5 binding to MEKK2 WT; actives lie on both sides. binding response (% of control), % at 10 µM. hit rate 2.4% among 5,900. AID 1892; in the data active means binding response below about 16% or above about 210%; inactive means in between
MEKK2mut confirm – signal of MEK5 binding to mutant human MEKK2, retest. shares compounds with MEKK3 PB1 HTS. bead flow cytometry, Alexa488-MEK5 binding to MEKK2 mutant. percent response, % at 10 µM. hit rate 2% among 5,900; in the data active means percent response mostly above about 71%, no sharp cut-off; inactive means mostly below about 38%;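 further: higher means compound restores mutant binding toward wildtype level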
MEKK3 confirm – confirmation of inhibitors of MEK5 binding to human MEKK3; shares compounds with MEKK3 PB1 HTS; bead flow cytometry, Alexa488-MEK5 binding to MEKK3; active compounds read low; binding response (% of control), % at 10 µM; hit rate 1.8% among 5,900; AID 1894;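 active means binding response below 72% of control, or above a set upper limit, though filed actives all read lower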;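 further: 100% = DMSO only wells and 0% = binding blocked by excess unlabeled MEK5; lower values mean stronger disruption of MEK5 binding to MEKK3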
Numbers without * were called inactive; nt = no result shown; [ ] = remark or other dose. This is a sample that favours compounds with a hit; in the whole collection about 2.9% have one here.

SMILES | MEKK2wt PB1 HTS | Beta2AR agonist | MEKK2mut PB1 HTS | GRK2 aptamer HTS | MEKK3 PB1 HTS | MEKK2wt confirm | MEKK2mut confirm | MEKK3 confirm
CCOc1cc(CNCCCN2CCOCC2)cc(Br)c1OCc1ccccc1Cl | 199.0* | 30.2 | 78.0* | 0.0 | 114.0 | 173.0 | 33.0 | 105.0
CC(C)CNC(=O)CN1C(=O)NC(Cc2c[nH]c3ccccc23)C1=O (configuration not stated) | 76.0 | 2.8 | -27.0 | 0.0 | 67.0*[inhibitor] | 110.0 | 9.0 | 105.0
CN(Cc1ccc(Cl)c(Cl)c1)C(=O)C1CSC2(C)CCC(=O)N12 (configuration not stated) | nt | -1.6 | nt | 0.0 | nt | nt | nt | nt
OC1(c2ccc(Br)cc2)CCN(Cc2cccc(Br)c2)CC1 | 134.0* | 4.5 | 15.0 | 0.0 | 109.0 | 130.0 | 17.0 | 107.0
CNC(=S)N1CCn2cccc2C1c1cc(OC)c(OC)c(OC)c1 (configuration not stated) | 81.0 | 7.4 | -3.0 | 0.0 | 57.0*[inhibitor] | 96.0 | -3.0 | 99.0
Cc1ccc2c(c1)C(=NC1CCCCC1)c1cc3ccccc3nc1-2 | 101.0 | 27.8 | 1.0 | 3.0 | 67.0*[inhibitor] | 107.0 | 7.0 | 105.0
CCOc1cccc(OCCOCCOc2ccccc2C(C)=O)c1 | 111.0 | -6.2 | 2.0 | 0.0 | 193.0* | 95.0 | 4.0 | 100.0
Fc1ccc(-n2cc(CNCCc3cccnc3)c(-c3ccccc3Cl)n2)cc1 | 221.0* | -5.6 | 66.0* | 0.0 | 108.0 | 127.0 | 10.0 | 101.0
Cc1ccc(S(=O)(=O)N2CCN(C(=O)COC(=O)CCc3ccccc3)CC2)c(C)c1 | nt | -1.9 | nt | 0.0 | nt | nt | nt | nt
O=C(COc1ccccc1Cl)Nc1nnc(S(=O)(=O)N2CCCCCC2)s1 | 100.0 | 13.9 | 3.0 | 0.0 | 102.0 | nt | nt | nt
Cc1cc(NCc2ccccc2)c2ccccc2n1 | 149.0* | -0.6 | 8.0 | 0.0 | 111.0 | 116.0 | 9.0 | 103.0
CC1CCN(S(=O)(=O)c2ccc(NC(=O)CN3CCCC(C)C3)cc2)CC1 (configuration not stated) | 24.0*[inhibitor] | -3.4 | -22.0 | 1.0 | 15.0*[inhibitor] | 99.0 | 2.0 | 100.0
SC(COCc1ccccc1)CN1CCN(Cc2ccc3c(c2)OCO3)CC1 (configuration not stated) | 142.0* | 0.8 | 42.0 | 2.0 | 108.0 | 168.0 | 31.0 | 107.0
COc1ccccc1NC(=O)CSc1nnc2ccc(-c3cccnc3)nn12 | 107.0 | -30.6 | 190.0* | 0.0 | 118.0 | 104.0 | 6.0 | 107.0
O=c1c2cc(NC(=S)NCCCN3CCC(Cc4ccccc4)CC3)ccc2nc2n1CCCCC2 | 149.0* | 6.0 | 14.0 | 0.0 | 107.0 | 154.0 | 28.0 | 111.0
Cc1nccn1C(c1ccccc1)c1ccccc1 | nt | -2.1 | nt | 1.0 | nt | nt | nt | nt
Cn1c(SCc2nc3ccccc3n2CCO)nc2ccccc21 | 125.0 | -1.9 | 7.0 | 0.0 | 125.0* | 105.0 | 1.0 | 104.0
O=C(NOC(=O)c1c(F)cccc1Cl)c1ccc(Cl)c(Cl)c1 | 103.0 | -2.5 | 14.0 | 4.0 | 104.0 | nt | nt | nt
CC(=O)Nc1cccc(NC(=O)CS(=O)(=O)c2cn(CC(=O)N(C(C)C)C(C)C)c3ccccc23)c1 | 107.0 | 2.7 | 4.0 | 1.0 | 103.0 | nt | nt | nt
Cc1ccc(-c2nc3ccccc3s2)cc1NC(=O)c1ccc2c(c1)OCO2 | -2.0*[inhibitor] | -8.5 | -21.0 | 4.0 | 1.0*[inhibitor] | 102.0 | 0.0 | 106.0
COc1cccc(CNCCc2c[nH]c3ccccc23)c1OCc1ccc(F)cc1 | 165.0* | 33.7 | 39.0* | 0.0 | 111.0 | 131.0 | 22.0 | 101.0
COc1cccc(C2=NOC(C(=O)N3CCN(c4ccccc4)CC3)C2)c1OC (configuration not stated) | 103.0 | 3.5 | 9.0 | 0.0 | 103.0 | nt | nt | nt
O=C(O)CCC(=O)N1N=C(c2c(-c3ccccc3)c3cc(Cl)ccc3[nH]c2=O)CC1c1cccs1 (configuration not stated) | 105.0 | -12.4 | 1.0 | 3.0 | 134.0* | 102.0 | -3.0 | 101.0
COc1ccccc1OCCCOc1c(Cl)cc(C)cc1Cl | 108.0 | -6.8 | 0.0 | 2.0 | 134.0* | 107.0 | 1.0 | 105.0
Cc1ccc(-c2cccc(C3CC=CC4C3C(=O)N(Cc3ccccc3)C4c3ccc4ccccc4c3)c2)cc1 (configuration not stated) | 97.0 | 0.7 | -3.0 | 0.0 | 96.0 | nt | nt | nt
SMILES | MEKK2wt PB1 HTS | Beta2AR agonist | MEKK2mut PB1 HTS | GRK2 aptamer HTS | MEKK3 PB1 HTS | MEKK2wt confirm | MEKK2mut confirm | MEKK3 confirm
COc1ccccc1-c1ccc(SCc2ccccc2)nn1 | 79.0 | 4.0 | -3.0 | 10.0 | 73.0*[inhibitor] | 98.0 | -3.0 | 101.0
COc1cccc(/C=N/NC(=O)C(=O)Nc2ccccc2OC(F)(F)C(F)F)c1 | 111.0 | -3.0 | 1.0 | 1.0 | 149.0* | 104.0 | 7.0 | 104.0
O=C(Oc1ccc(Cl)c2cccnc12)N1CCCCC1 | 99.0 | 0.9 | 1.0 | 0.0 | 102.0 | nt | nt | nt
CCOC(=O)c1c(CN(C)C)n(-c2ccccc2)c2cc(Br)c(OC)cc12 | 112.0 | 5.4 | 1.0 | 1.0 | 119.0 | nt | nt | nt
CCCCNC(=O)C1C2C=CC(C2)C1C(=O)O (configuration not stated) | 110.0 | -0.2 | 0.0 | 13.0 | 149.0* | 96.0 | -7.0 | 97.0
O=C1CS/C(=N/N=C/c2c[nH]c3ccccc23)N1 | 93.0 | 0.5 | -5.0 | 2.0 | 98.0 | nt | nt | nt
CC12CCC(C(=O)N(CC(O)CN3CCCCCC3)C1=O)C2(C)C (configuration not stated) | 107.0 | -0.4 | 0.0 | 1.0 | 145.0* | 94.0 | -5.0 | 97.0
O=C(Nc1cc([N+](=O)[O-])ccc1Cl)C1CC1 | 94.0 | 11.4 | -2.0 | 1.0 | 96.0 | nt | nt | nt
Cc1ccc(C)c(N2CCN(C(=O)c3cc(S(=O)(=O)N4CCCC4)cn3C)CC2)c1 | 0.0*[inhibitor] | 25.8 | -32.0 | 0.0 | 2.0*[inhibitor] | 101.0 | 3.0 | 101.0
O=C(C=Cc1cccs1)c1ccc(Cl)s1 | nt | 6.4 | nt | nt | nt | nt | nt | nt
COc1ccc(S(=O)(=O)N2CCCCC2)cc1NC(=O)c1ccc(OC)c(OC)c1 | nt | 0.9 | nt | nt | nt | nt | nt | nt
CC1CC(C)CN(C(=O)CN2CCN(Cc3ccc(Cl)cc3)C2=O)C1 (configuration not stated) | 122.0 | 4.3 | 6.0 | 0.0 | 128.0* | 103.0 | 1.0 | 98.0
O=C(c1nn(-c2ccccc2)c(=O)c2ccccc12)N1CCN(c2ccccn2)CC1 | 78.0 | -13.3 | -5.0 | 1.0 | 66.0*[inhibitor] | 102.0 | 1.0 | 99.0
O=C(Nc1ccccc1)SC1CCCCC1 | nt | 4.0 | nt | nt | nt | nt | nt | nt
COc1ccc(NS(=O)(=O)c2cc(C(=O)N3CCN(C(C)=O)CC3)ccc2Cl)cc1 | 77.0 | -0.4 | -2.0 | 0.0 | 71.0*[inhibitor] | 102.0 | 4.0 | 104.0
CC1(NC(=O)/C=C/c2nc3ccccc3s2)CCS(=O)(=O)C1 (configuration not stated) | nt | -16.5 | nt | 8.0 | nt | nt | nt | nt
